pCIP destab – p/CIP protein destabilization. 290,000 tested, 0.01% active. AID 1984. Q05BA5. decrease of EGFP signal, % at 10 µM. F442A p/CIP-EGFP cells, EGFP fluorescence, 16 h;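 active = EGFP signal decrease of at least 30% at 10 µM or well 3 SD below plate mean, unless failing retest; inactive = the rest, including hits failing retest or dose response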
VLA-4 inh – inhibition in a human VLA-4 binding assay. VLA-4 expressing cells, ligand binding flow cytometry. inhibition, % (about 7 µM as worked out from the volumes in the protocol). 330,000 tested, 0.2% active. AID 2557; in the data active = inhibition above about 50%
JMJD2C inh – inhibitors of human GASC-1 (JMJD2C) demethylase. Q9H3R0. GST-JMJD2C(1-420) H3K9me3 demethylation, DELFIA europium. inhibition, % at 2.35 µM. 330,000 tested, 0.069% active. AID 2099;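 active = more than half of a compound's replicate wells show inhibition beyond 50%, single wells judged on their own value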;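 note: signal counts dimethyl H3K9 product captured on neutravidin plate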
GPR7 antag – blocks human GPR7 receptor signaling | GPR7-expressing cells, fluorescence antagonist assay | inhibition, % at 4.4 µM | 290,000 tested, 1.1% active | AID 1861; in the data active = inhibition above about 16%, passing the limit was not always enough;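 note: cells stimulated with the agonist NPW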
GPR7 antag conf – human GPR7 antagonism, confirmation assay; shares compounds with GPR7 antag; GPR7-expressing cells, calcium fluorescence antagonist mode; inhibition, % at 4.4 µM; 2,400 tested, 52% active; in the data active = inhibition above about 24%;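 note: stimulated with the GPR7 agonist NPW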
MCHR1 antagonist – MCHR1 (human) antagonism in GPR7 counter-screen; shares compounds with GPR7 antag; MCHR1-expressing cells, fluorescence antagonist assay; inhibition, % at 4.4 µM; 2,400 tested, 62% active; AID 2148; in the data active = inhibition above about 22%
Each line names hits and unclear results; the compound was inactive in the other large screens (follow-up assays come after a bar, where shown). Shown are actives, neighbours in structure and some others; about 1.2% of the full set was active somewhere.

CCN(CC)CCNC(=O)c1ccc(NC(=O)c2cn(-c3ccccc3)nc2-c2cccs2)cc1	GPR7 antag 22 | GPR7 antag conf 35 | MCHR1 antagonist 45
CC(C)OC(=O)c1ccc(NC(=O)C2C3CC4OC(=O)C2C4C3)cc1 (stereo not drawn)	none (no result: JMJD2C inh)
CCc1cccc(C)c1NC(=O)Cn1c(NCCO)nc2ccccc21	none
Cc1c(C(=O)O)c(=O)n(-c2ccccc2)n1-c1ccccc1	none
FC(F)Sc1ccc(NC(=S)NCC2CCCCC2)cc1	GPR7 antag 34 | GPR7 antag conf 58 | MCHR1 antagonist 75
CCN(CC)S(=O)(=O)c1ccc(N2CCCC2)c(NC(=O)Cc2c(F)cccc2Cl)c1	GPR7 antag 31 | GPR7 antag conf 44 | MCHR1 antagonist 41
O=C(NC(Cc1cccc(F)c1)C(=O)O)C1CCCCC1 (stereo not drawn)	none (no result: pCIP destab, GPR7 antag)
NC(=NCCc1ccccc1)NS(=O)(=O)c1ccccc1F	none
O=C(CCn1nc(-c2ccc(Cl)cc2)c2ccccc2c1=O)Nc1cccnc1	GPR7 antag 21 | GPR7 antag conf inactive | MCHR1 antagonist inactive
O=C(O)c1ccc(NC2=C(Cl)C(=O)c3ccccc3C2=O)cc1	GPR7 antag 50.0 | GPR7 antag conf inactive | MCHR1 antagonist 35.1
O=C(CN1C(=O)/C(=C\c2cccc(Cl)c2)Sc2ccccc21)NCCCN1CCOCC1	GPR7 antag 25 | GPR7 antag conf 26 | MCHR1 antagonist 36
Cc1cc(C)nc(SCc2nnc(SCC(=O)O)n2-c2ccccc2)n1	none
Clc1ccc(CN=C(Nc2ccccc2)NC2CCCCC2)cc1	GPR7 antag 40 | GPR7 antag conf 57 | MCHR1 antagonist 45
CCOc1ccc(C(=O)NCC(=O)NCC(c2ccco2)N2CCCCC2)cc1 (stereo not drawn)	none (no result: pCIP destab, GPR7 antag)
CN1CCN(c2nc(-c3ccccc3Cl)nc3ccccc23)CC1	none
COc1cccc(C(=O)COc2cccc(NC(=O)c3cccc([N+](=O)[O-])c3)c2)c1	GPR7 antag 28.6 | GPR7 antag conf 29.1 | MCHR1 antagonist 68.6
O=c1c2cc(NC(=S)NCCCN3CCC(Cc4ccccc4)CC3)ccc2nc2n1CCCCC2	GPR7 antag 22 | GPR7 antag conf 52 | MCHR1 antagonist 73
CN(C)S(=O)(=O)c1ccc(N2CCCC2)c(C(=O)Nc2ccccc2N2CCOCC2)c1	none (no result: VLA-4 inh, JMJD2C inh, GPR7 antag)
Cc1ccc(S(=O)(=O)N2CCCC2)cc1C(=O)Nc1ccc(-n2cnnn2)cc1	none (no result: pCIP destab, GPR7 antag)
COc1ccccc1-n1c(=O)oc2ccc(Cl)cc2c1=O	GPR7 antag 28 | GPR7 antag conf inactive | MCHR1 antagonist inactive
C=CCNC(=O)NC(=O)Cn1c(=O)c2c(ncn2CC)n(Cc2ccccc2)c1=O	none
CC(=O)Nc1ccc(S(=O)(=O)Nc2nnc(C(C)(C)C)s2)cc1	none
Cc1nc(NC(=O)CSc2nnc(Cn3nnc4ccccc43)n2C)sc1C	none
COc1ccc(C(CNC(=O)C(=O)Nc2ccc3c(c2)OCCO3)N2CCN(C)CC2)cc1 (stereo not drawn)	none (no result: pCIP destab, GPR7 antag)
Cn1c(-c2ccccc2)c(C#Cc2ccc(N)cc2)c2ccccc21	none (no result: pCIP destab, GPR7 antag)
CC(NC(=O)Nc1ccc2c(c1)OCO2)C1CCCO1 (stereo not drawn)	GPR7 antag 99 | GPR7 antag conf inactive | MCHR1 antagonist inactive
COC(=O)c1ccc(CSc2nnc(Nc3cccc(OC)c3)s2)o1	GPR7 antag 46 | GPR7 antag conf inactive | MCHR1 antagonist 48
CCC(C)NCCOCCOc1ccc(Cl)c2ccccc12 (stereo not drawn)	GPR7 antag 71 | GPR7 antag conf 50 | MCHR1 antagonist 53
O/N=C(\c1ccccc1)c1nccc2ccccc12	none
CCOc1cc(/C=C(/NC(C)=O)C(=O)O)cc(Cl)c1OCc1cccc(Br)c1	none
CC(=O)NCCn1c(SCc2cc(F)ccc2F)nc2ccccc2c1=O	GPR7 antag 33 | GPR7 antag conf inactive | MCHR1 antagonist inactive
COc1ccc(C(C#N)N2N=C(C)CC2c2ccccc2)cc1 (stereo not drawn)	none
Cc1cccc(CSCCNC(=O)CSCc2ccc([N+](=O)[O-])cc2)c1	GPR7 antag 53 | GPR7 antag conf 36 | MCHR1 antagonist 73
Cc1cc(=O)oc2cc(OCc3nnc(-c4ccccc4Br)o3)ccc12	GPR7 antag 31 | GPR7 antag conf inactive | MCHR1 antagonist 25
CC(C)Cn1c(N)c(C(=O)CSc2ccccc2)c(=O)n(C)c1=O	none
O=C(NCCC1=CCCCC1)c1ccc(Cl)c(S(=O)(=O)N2CCCCC2)c1	GPR7 antag 50 | GPR7 antag conf 44 | MCHR1 antagonist 50
COc1ccc(N=C2NN=C(c3ccc4c(c3)OCCO4)CS2)cc1	GPR7 antag 23.4 | GPR7 antag conf inactive | MCHR1 antagonist inactive
O=C(COC(=O)/C=C/c1ccc(Cl)cc1)NCCc1ccccc1	GPR7 antag 21.3 | GPR7 antag conf inactive | MCHR1 antagonist inactive
O=C(CSc1nnc(-c2cccnc2)n1Cc1ccco1)NCc1ccc2c(c1)OCO2	none
COc1ccc(-c2noc(COc3ccc4ccccc4c3Br)n2)cc1OC	GPR7 antag 21.0 | GPR7 antag conf inactive | MCHR1 antagonist inactive
O=S(=O)(NC1c2cccc3cccc(c23)C1N1CCNCC1)c1ccc(Cl)cc1 (stereo not drawn)	GPR7 antag 49 | GPR7 antag conf 48 | MCHR1 antagonist 47
COC(=O)c1ccccc1NC(=O)CNCCc1ccc(OC)c(OC)c1	none
CCN(CC)S(=O)(=O)c1ccc(NC(=O)COc2nc3ccccc3nc2N2CCOCC2)cc1	GPR7 antag 24 | GPR7 antag conf inactive | MCHR1 antagonist inactive
O=C(CCc1ccccc1)N1CCN(c2ccc([N+](=O)[O-])cc2)CC1	GPR7 antag 26.4 | GPR7 antag conf 37.1 | MCHR1 antagonist 37.3
Cc1ccc(Cc2nc(-c3ccncc3)no2)cc1	GPR7 antag 23.5 | GPR7 antag conf inactive | MCHR1 antagonist 28.3
C/C(=N\NC(=O)c1ccccc1O)c1cccs1	none
O=C(C[n+]1ccc(Cc2ccccc2)cc1)Nc1ccccc1	none
O=C(Nc1ccc(Cl)cc1C(=O)N1CCOCC1)c1cccc([N+](=O)[O-])c1	none
Cc1cc(C)c(S(=O)(=O)N(C)CC(=O)NCc2ccncc2)c(C)c1	GPR7 antag 27 | GPR7 antag conf inactive | MCHR1 antagonist inactive
Cc1ccc(NC(=O)CSc2ncnc3ccccc23)cc1S(=O)(=O)N1CCCCCC1	GPR7 antag 24 | GPR7 antag conf 53 | MCHR1 antagonist 71
CCCCNc1nc2ccccc2n1CC(=O)Nc1c(C)cccc1CC	GPR7 antag 33 | GPR7 antag conf 32 | MCHR1 antagonist inactive
O=c1cc(N2CCOCC2)[nH]c(=O)n1-c1ccc(Cl)cc1	none
COc1cc(/C=C(\C#N)c2nc3ccccc3o2)ccc1O	GPR7 antag 26.1 | GPR7 antag conf 35.6 | MCHR1 antagonist 46.4

Screening results from PubChem.
